Assay results: PubChem BioAssay
“And” between values parts separate entries of the source, which are not always exact repeats. Equal entries are not always repeated. For part of these data: Results with a measured potency or affinity are listed apart. The source made the active and inactive calls. Unless noted, no stated cut-off is given here; in the data, active means parasite load remaining mostly below about 12% (no sharp cut-off); inactive means mostly above about 10%.

Test: suppressors of polyQ aggregation in yeast, 75Q-TubU reporter (AID 1593)
Conditions: Yeast 75Q polyglutamine aggregation reporter

| Structure (SMILES) | score |
| --- | --- |
| CC(C)(C)c1ccc(C(O)CCCN2CCC(C(O)(c3ccccc3)c3ccccc3)CC2)cc1 (configuration not stated) | 0.48 |
| Cc1ccc(/C(=C\CN2CCCC2)c2ccccn2)cc1 | 1.45 |
| CC(C)(C)CC(C)(C)c1ccc(OCCOCC[N+](C)(C)Cc2ccccc2)cc1 | -0.06 |
| O=C(O)c1cn(C2CC2)c2cc(N3CCNCC3)c(F)cc2c1=O | 1.22 |

Test: rescue of polyQ-huntingtin neuronal dysfunction in worms, whole organism, C. elegans mechanosensory neurons, N-terminal huntingtin (AID 1599)
Conditions: touch response, stronger effect = higher value

| Structure (SMILES) | rescue above control |
| --- | --- |
| Cc1ccc(/C(=C\CN2CCCC2)c2ccccn2)cc1 | -10.7 |
| CC(C)(C)CC(C)(C)c1ccc(OCCOCC[N+](C)(C)Cc2ccccc2)cc1 | 0 |
| O=C(O)c1cn(C2CC2)c2cc(N3CCNCC3)c(F)cc2c1=O | 13.4 |

Test: inhibitors of mitochondrial cytochrome c release, biochemical, purified mitochondria (AID 1603);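 further: mouse liver mitochondria challenged with calcium chloride; signal normalized to the plate average as 100%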
Conditions: stronger effect = lower value

| Structure (SMILES) | cytochrome c release ratio |
| --- | --- |
| CC(C)(C)c1ccc(C(O)CCCN2CCC(C(O)(c3ccccc3)c3ccccc3)CC2)cc1 (configuration not stated) | 4.87 |
| Cc1ccc(/C(=C\CN2CCCC2)c2ccccn2)cc1 | 1.11 |
| CC(C)(C)CC(C)(C)c1ccc(OCCOCC[N+](C)(C)Cc2ccccc2)cc1 | 15.9 |
| O=C(O)c1cn(C2CC2)c2cc(N3CCNCC3)c(F)cc2c1=O | 1.03 |

Test: inhibitors of polyQ protein aggregation (AID 1604)
Conditions: polyglutamine-induced protein aggregation inhibition assay; stronger effect = higher value; concentration not given here

| Structure (SMILES) | inhibition of aggregation |
| --- | --- |
| CC(C)(C)c1ccc(C(O)CCCN2CCC(C(O)(c3ccccc3)c3ccccc3)CC2)cc1 (configuration not stated) | 4.76% |
| Cc1ccc(/C(=C\CN2CCCC2)c2ccccn2)cc1 | 23.8% |
| CC(C)(C)CC(C)(C)c1ccc(OCCOCC[N+](C)(C)Cc2ccccc2)cc1 | 58.6% |
| O=C(O)c1cn(C2CC2)c2cc(N3CCNCC3)c(F)cc2c1=O | 20.6% |

Test: enhancers of glutamate uptake in motor neurons, MN-1 cell line (AID 1612);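 further: 0% = mean of DMSO vehicle wells on each plate; positive means more glutamate uptake than control and negative means less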
Conditions: MN-1 motor neuron cells, stronger effect = higher value

| Structure (SMILES) | glutamate uptake change |
| --- | --- |
| CC(C)(C)c1ccc(C(O)CCCN2CCC(C(O)(c3ccccc3)c3ccccc3)CC2)cc1 (configuration not stated) | -7.35% |
| Cc1ccc(/C(=C\CN2CCCC2)c2ccccn2)cc1 | -7.2% |
| CC(C)(C)CC(C)(C)c1ccc(OCCOCC[N+](C)(C)Cc2ccccc2)cc1 | -11.3% |
| O=C(O)c1cn(C2CC2)c2cc(N3CCNCC3)c(F)cc2c1=O | -1.59% |

Test: suppressors of polyglutamine aggregation in yeast, 75Q-TubH (AID 1616)
Conditions: S. cerevisiae 75Q-TubH polyglutamine aggregation suppression; stronger effect = higher value

| Structure (SMILES) | aggregation suppression score |
| --- | --- |
| CC(C)(C)c1ccc(C(O)CCCN2CCC(C(O)(c3ccccc3)c3ccccc3)CC2)cc1 (configuration not stated) | 0.868 |
| Cc1ccc(/C(=C\CN2CCCC2)c2ccccn2)cc1 | 0.939 |
| CC(C)(C)CC(C)(C)c1ccc(OCCOCC[N+](C)(C)Cc2ccccc2)cc1 | -0.0343 |
| O=C(O)c1cn(C2CC2)c2cc(N3CCNCC3)c(F)cc2c1=O | 1.3 |

Test: circadian clock period modulators, cell-based, LOPAC library, luminescence reporter (AID 2774; call rule not given here;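 further: values are relative to mean of DMSO wells on each plate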)
Conditions: circadian reporter cells, at 7 µM, actives lie on both sides

| Structure (SMILES) | period change |
| --- | --- |
| CC(C)(C)c1ccc(C(O)CCCN2CCC(C(O)(c3ccccc3)c3ccccc3)CC2)cc1 (configuration not stated) | 0.22 h (inactive) |
| O=C(NCC1CCCCN1)c1cc(OCC(F)(F)F)ccc1OCC(F)(F)F (configuration not stated) | 0.075 h (inactive) |
| Cc1ccc(/C(=C\CN2CCCC2)c2ccccn2)cc1 | 0.045 h (inactive) |
| CC(C)(C(=O)O)c1ccc(C(O)CCCN2CCC(C(O)(c3ccccc3)c3ccccc3)CC2)cc1 (configuration not stated) | 0.08 h (inactive) |

Test: hESC survival regulators, cell-based (AID 493140; call rule not given here;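 further: cells exposed to compounds for four days before counting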)
Conditions: human embryonic stem cell survival screen; stronger effect = higher value

| Structure (SMILES) | survival |
| --- | --- |
| CC(C)(C)c1ccc(C(O)CCCN2CCC(C(O)(c3ccccc3)c3ccccc3)CC2)cc1 (configuration not stated) | 3.75 (inactive) |
| O=C(NCC1CCCCN1)c1cc(OCC(F)(F)F)ccc1OCC(F)(F)F (configuration not stated) | 2.25 (inactive) |
| O=C(O)COCCN1CCN(C(c2ccccc2)c2ccc(Cl)cc2)CC1 (configuration not stated) | 20 (inactive) |
| Cc1ccc(/C(=C\CN2CCCC2)c2ccccn2)cc1 | 11.5 (inactive) |
| CC(C)(C)CC(C)(C)c1ccc(OCCOCC[N+](C)(C)Cc2ccccc2)cc1 | 0.167 (inactive) |
| Clc1ccccc1CN1CCc2sccc2C1 | 17.8 (inactive) |
| C[N+]1(C)CCC(OC(=O)C(O)(c2ccccc2)C2CCCC2)C1 (configuration not stated) | 3.83 (inactive) |
| CC(C)n1c(/C=C/[C@@H](O)C[C@@H](O)CC(=O)O)c(-c2ccc(F)cc2)c2ccccc21 | 2.5 (inactive) |
| CN(C)C(=N)N=C(N)N | 14 (inactive) |
| O=C(O)c1cn(C2CC2)c2cc(N3CCNCC3)c(F)cc2c1=O | 20.5 (inactive) |
| O=S(=O)(c1cccc2cnccc12)N1CCCNCC1 | 467 (active) |
| CS(=O)(=O)c1ccc([C@@H](O)[C@@H](CF)NC(=O)C(Cl)Cl)cc1 | 1.92 (inactive) |

Test: liver-stage malaria parasite growth inhibition, primary screen, cell-based, HepG2, luciferase luminescence, HepG2 viability (AID 624349);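 further: 100% = mean of DMSO negative control wells on the same plate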
Conditions: P. berghei liver stage in HepG2, luciferase luminescence, concentration not given here; parasite load remaining: stronger effect = lower value; viability: measured here: HepG2 viability without parasites

| Structure (SMILES) | parasite load remaining | viability |
| --- | --- | --- |
| O=C(NCC1CCCCN1)c1cc(OCC(F)(F)F)ccc1OCC(F)(F)F (configuration not stated) | -2.69% (inactive) and 85.7% (inactive) and 46.8% (inactive) | 26.8% and 98.2% and 100% |
| CN1[C@@H]2CC(OC(=O)[C@H](CO)c3ccccc3)C[C@H]1[C@@H]1O[C@@H]12 (some centres not stated) | 98.9% (inactive) and 107% (inactive) and 26.7% (inactive) | 102% and 73.5% and 68.5% |
| CC(C)(C(=O)O)c1ccc(C(O)CCCN2CCC(C(O)(c3ccccc3)c3ccccc3)CC2)cc1 (configuration not stated) | 72.9% (inactive) and 85.2% (inactive) and 65.9% (inactive) | 89.9% and 71.9% and 128% |
| CC(C)n1c(/C=C/[C@@H](O)C[C@@H](O)CC(=O)O)c(-c2ccc(F)cc2)c2ccccc21 | 164% (inactive) and 130% (inactive) | 82.3% and 114% |
| O=S(=O)(c1cccc2cnccc12)N1CCCNCC1 | 62.2% (inactive) and 44.5% (inactive) | 103% and 67.7% |
| CS(=O)(=O)c1ccc([C@@H](O)[C@@H](CF)NC(=O)C(Cl)Cl)cc1 | 110% (inactive) and 27.9% (inactive) | 101% and 68.5% |
| C[C@@H](O[C@H]1OCCN(Cc2n[nH]c(=O)[nH]2)[C@H]1c1ccc(F)cc1)c1cc(C(F)(F)F)cc(C(F)(F)F)c1 | 26.3% (inactive) | 67.5% |
| NCCCC(O)(P(=O)(O)O)P(=O)(O)O | 53.9% (inactive) and 32.7% (inactive) | 103% and 67.5% |
| CC1(C)[C@H](C(=O)O)N2C(=O)C[C@H]2S1(=O)=O | 25.7% (inactive) | 74% |
